For 17 molecules, viability score results are on record in the supplement of paper PMC10646978.

The test has as its system RAW-Dual (murine macrophage reporter line). In words: viability score (confluency relative to resting cells, overnight) (fraction); higher = more viable, active = viable (0.7 or more). Conditions: modulator concentration 10 µM. The essentials: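 RAW-Dual macrophages in 384-well plates were incubated overnight with compound, final concentration 10 μM. Confluency images from IncuCyte were processed in IncuCyte software into two masks covering all imaged wells. The viability score is each well's confluency relative to resting cells, and a compound met the cutoff when both masks exceeded 70% of resting cells.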
Take `Nc1nc(=O)n([C@@H]2CS[C@H](CO)O2)cc1F`: the viability score is 1 (active). Turning to `C1=C(c2ccccc2)Nc2nnnn2C1c1ccccc1` (configuration not stated), the viability score was 1.01 (active). `CCN(Cc1ccncc1)C(=O)C(CO)c1ccccc1` (configuration not stated): the viability score was 1 (active). The value for `CCN(CC)c1ccc(C=NNC(=O)c2ccc(O)cc2)c(O)c1` was 0.577 (inactive); that for `CC(C(=O)O)c1ccc(C(=O)c2cccs2)cc1` (configuration not stated) was 1.01 (active). Turning to `O=C(Oc1ccc2ccccc2c1)c1ccccc1`, the viability score is 0.975 (active).

On to `CN1CCN(C(CNC(=O)c2ccccc2Br)c2ccc(F)cc2)CC1` (configuration not stated), for which the viability score is 1.01 (active). With `O=C(O)CSCC(=O)NC1CCSC1=O` (configuration not stated), the viability score is 1 (active).

On to `COc1ccc(C2CC(=O)C(=Cc3c[nH]c4ccccc34)C(=O)C2)cc1` (configuration not stated), for which the viability score was 0.991 (active). Turning to `O=C(NC(=S)Nc1ccccc1C(F)(F)F)c1cccc(I)c1`, the viability score is 1.01 (active). Regarding `CC(=O)N1CCC(C(=O)NCc2cccnc2-c2cnn(C)c2)CC1`, the viability score is 0.995 (active). Regarding `Nc1cccc(O)c1`, the viability score is 0.997 (active).

Take `Cc1cccc(C(=O)N2N=C(c3ccccc3)CC2(O)C(F)(F)F)c1` (configuration not stated): the viability score was 0.254 (inactive). For the molecule `O=C(O[C@H]1C[C@H]2CC3C[C@@H](C1)N2CC3=O)c1c[nH]c2ccccc12`, the viability score is 0.998 (active). Take `CC1=NN(c2ccc(C(=O)O)cc2)C(=O)C1=Cc1ccc(-c2cc(C)c(C)cc2[N+](=O)[O-])o1`: the viability score is 0.997 (active). As to `Cl.Cl.Fc1ccc(C(c2ccc(F)cc2)N2CCN(CC=Cc3ccccc3)CC2)cc1`, the viability score is 0.996 (active). With `Cc1ccc(C(=O)NC(=Cc2ccccc2)C(=O)NCCCn2ccnc2)cc1`, the viability score was 1.01 (active).
